Assay outcomes as filed in PubChem.
D1 allo mod = D1 dopamine receptor (human) allosteric modulation. B-score at 10 µM. P21728. AID 641. HEK293 D1, CRE-luciferase, dopamine EC30 potentiation; actives deviate in either direction. 58,000 compounds, 5.9% hits;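 active means luminescence count or its row- and column-corrected plate score outside the 99.7% band of the plate's sample wells, on either side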
Target sequence (P21728 whole entry, looked up): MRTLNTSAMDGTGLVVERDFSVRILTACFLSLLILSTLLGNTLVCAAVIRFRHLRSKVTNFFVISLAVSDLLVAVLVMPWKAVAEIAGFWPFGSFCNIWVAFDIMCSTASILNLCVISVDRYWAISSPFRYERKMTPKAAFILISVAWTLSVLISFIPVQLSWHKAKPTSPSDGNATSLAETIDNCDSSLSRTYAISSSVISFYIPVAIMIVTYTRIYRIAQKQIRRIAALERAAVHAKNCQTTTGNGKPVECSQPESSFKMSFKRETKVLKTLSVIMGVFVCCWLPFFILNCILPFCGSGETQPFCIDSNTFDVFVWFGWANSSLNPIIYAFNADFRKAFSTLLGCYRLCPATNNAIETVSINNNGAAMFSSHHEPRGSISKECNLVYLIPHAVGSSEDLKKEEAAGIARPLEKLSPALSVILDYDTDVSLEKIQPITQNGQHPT
M1 antag = M1 muscarinic receptor (rat) antagonism. AID 628. P08482. 64,000 compounds, 3.4% hits. B-score at 10 µM. CHO-M1 cells, Fluo-4 calcium, ACh EC80 antagonist mode; hits give low values;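 active means calcium fluorescence response, raw or row-and-column corrected B-score, differing from the plate sample mean either way at a set confidence level, mostly lower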
WNV NS2B-NS3 inh = blocks West Nile virus NS2B-NS3 protease activity | P06935 | WNV NS2B-NS3 protease, fluorogenic substrate Ex360/Em465; hits give low values | z-score (no concentration beside the values) | 65,000 compounds, 0.18% hits | AID 577; in the data active means z-score below about -3
Htt clearance = mutant huntingtin protein clearance; HeLa Exon1htt(103Q)mCFP, aggregate imaging; zero = plate's median compound well; inhibition, % at 1.5 µM; 47,000 compounds, 0.42% hits; AID 853;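 active means inhibition of aggregate fluorescence above about 70%, also judged a hit by eye on the cell image, limit read from the data, passing the limit was not always enough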;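 further: cells exposed to compound for three days before fixation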
M1 ag = agonists of M1 muscarinic receptor | B-score at 10 µM | CHO-M1 cells, Fluo-4 calcium fluorescence, agonist mode; hits give high values | 64,000 compounds, 3% hits;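 active means fluorescence rise, raw or as B-score row- and column-corrected plate score, outside the 99.7% band of its plate's samples, either direction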
M1 antag conf = confirmation of rat M1 muscarinic receptor antagonists | shares compounds with M1 antag | CHO-M1 cells, Fluo-4 calcium, ACh EC80 antagonism; hits give low values | calcium response (max-min fluorescence) at 10 µM | 1,700 compounds, 43% hits | AID 677;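 active means calcium response below the same-plate mean of wells given acetylcholine alone at its 80%-effect dose, minus 3 SD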;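 further: raw fluorescence intensity difference in arbitrary instrument units and not normalized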
mGluR4 antag = mGluR4 (human) activity, M1 antagonist secondary assay; shares compounds with M1 antag; CHO-mGluR4 calcium flux, Fluo-4 fluorescence, glutamate EC80; hits give low values; fluorescence response (max-min) at 10 µM; 1,700 compounds, 0.9% hits; AID 678;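 active means fluorescence response below the plate's average for near-maximal glutamate wells, less 3 SD of those wells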;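 further: raw unnormalized fluorescence span taken in the window right after glutamate addition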
An asterisk follows results filed as active; nt = no result shown. Sampled rows, rich in hits. Any-hit rate of the full collection: about 8.9%.

SMILES	D1 allo mod	M1 antag	WNV NS2B-NS3 inh	Htt clearance	M1 ag	M1 antag conf	mGluR4 antag
CC(C)CC(c1nnnn1C(C)(C)C)N1CCN(C2CCCC2)CC1 (stereo not given)	-0.74	-4.4*	-0.07	-67	0.17	477	212
CCOc1cccc(NC(=O)C2CCCN(S(=O)(=O)c3ccc(-n4cnnn4)cc3)C2)c1 (stereo not given)	1.1	-0.22	-0.21	5	-0.2	nt	nt
COc1ccc(OC)c(NS(=O)(=O)c2ccc3c(c2)CCC(=O)N3)c1	-0.32	-0.15	0.76	2	-0.7	nt	nt
COc1cc(NC(=O)c2cc(-c3cccnc3)nc3ccc(C)cc23)c(OC)cc1Cl	nt	nt	nt	10	nt	nt	nt
CN1CCCC(OC(=O)c2cc(Br)ccc2Cl)C1 (stereo not given)	0.56	-6.6*	0.9	nt	-0.014	412*	213
Cc1c(C(=O)N2CCN(c3ccccc3)CC2)sc2ncnc(N3CCN(c4ccccc4)CC3)c12	-0.009	0.59	0.46	nt	0.00086	nt	nt
Cc1cc(C)n(C2CCCCC2OC(=O)c2ccccc2)n1 (stereo not given)	nt	0.11	-1.6	nt	0.69	nt	nt
COc1ccccc1-c1noc(-c2ccccc2)n1	-0.52	-17*	-0.86	nt	-0.0044	506*	263
CC(=O)/C=C(\C)NCCNc1c(F)c(F)c(CO)c(F)c1F	nt	-0.76	-1.1	nt	-0.037	nt	nt
CCn1cnc2c1c(=O)n(CC(=O)Nc1cc(C)on1)c(=O)n2Cc1ccccc1	0.81	-0.65	-0.97	-72	-1	nt	nt
CC1CCN(C(=O)CSc2nc3cccnc3n2C)CC1	0.12	0.6	2.2	nt	-1.2	nt	nt
Cc1cccn2c(=O)c3cc(C(=O)NC(C)c4ccccc4)c(=N)n(CCCn4ccnc4)c3nc12 (stereo not given)	0.75	-2.9*	1.8	nt	-0.67	317*	200
Cc1ccc(S(=O)(=O)N2CCOCC2)cc1C(=O)Nc1ccccn1	-0.092	0.37	-0.12	-12	0.25	nt	nt
COc1ccccc1C1/C(=C(\O)c2c(C)nc3c(C)cccn23)C(=O)C(=O)N1CCCN(C)C (stereo not given)	-0.14	0.37	-0.48	-22	-0.31	nt	nt
CSc1ccc(C(C(C(=O)c2cccs2)N2CCOCC2)N2CCOCC2)cc1 (stereo not given)	nt	-3.4*	-0.66	nt	0.64	537	170
CCCNC(=O)C1=C(C)C(=O)OC12CCC(C)CC2 (stereo not given)	0.7	-2.2*	1.3	-159	0.2	602	225
O=C(N1CCCCC1)C1(c2ccccc2)CCOCC1	-0.79	0.28	-0.99	nt	0.64	nt	nt
CCCCNC(=O)N1CCOCCOCCN(C(=O)NCCCC)CCOCC1	-0.064	-2.3*	0.84	-10	0.059	589	244
COC(=O)C1=C(C)NC(=O)NC1c1cn(-c2ccccc2)nc1-c1cccs1 (stereo not given)	1.8	-2.7*	-0.17	nt	-1.1	429	203
CCn1c(SC)nc2c(c1=O)SC(C)C2 (stereo not given)	2.2	-0.11	0.14	nt	0.16	nt	nt
COc1ccc(N2CCN(Cc3nc4c(c(=O)n(C)c(=O)n4C)n3Cc3ccccc3C)CC2)cc1	2.1	0.11	-0.07	nt	0.6	nt	nt
O=C(NCc1ccco1)C1c2ccccc2Oc2ccccc21	-0.2	-5.4*	-0.93	-6	-0.45	556	210
CCSc1sccc1C1C(C#N)=C(N)N(c2cccnc2)C2=C1C(=O)CC(C)(C)C2 (stereo not given)	2.4	-5.1*	0.54	nt	0.0052	622	199
Cc1cc(C)n2nc(SCC(=O)c3ccc[nH]3)nc2n1	0.67	0.11	0.49	-48	-0.27	nt	nt
Cc1ccc2nc(NC3=NCN(Cc4ccc5c(c4)OCO5)CN3)nc(C)c2c1	0.13	-4.2*	0.15	14	0.022	90*	273
SMILES	D1 allo mod	M1 antag	WNV NS2B-NS3 inh	Htt clearance	M1 ag	M1 antag conf	mGluR4 antag
CCOC(=O)N1CCN(S(=O)(=O)c2ccc3c(c2)CCN3C(=O)C2CC2)CC1	-0.93	-0.077	0.3	35	-0.63	nt	nt
N#Cc1nc(COc2ccccc2F)oc1N1CCCCCC1	3	-1.9*	-0.05	7	0.39	572	235
CCOC(=O)c1cc(C)n(CCCN2CCOCC2)c1C	-1.7	-1*	0.29	nt	-0.2	403*	204
CCN(c1cccc(C)c1)c1ncnc2nc[nH]c12	3.5	-0.007	2.1	nt	-0.036	nt	nt
CC1(C)Cc2nc3oc4c(NCc5ccccc5)ncnc4c3cc2CO1	0.2	nt	-1.6	nt	nt	nt	nt
CN(C(=O)CSc1nc2ccccc2n1CCc1ccccc1)C1CCS(=O)(=O)C1 (stereo not given)	-0.66	-10*	-1.3	nt	1.4	449	203
Cc1nc2ccccc2c2oc(C(=O)NCCN3CCCCC3C)cc12 (stereo not given)	0.051	-3.4*	0.73	nt	-0.63	354*	242
O=c1c(Cl)c(NCCO)ncn1-c1ccccc1	-0.19	0.3	-1.1	nt	0	nt	nt
O=C(CN1CCN(Cc2cccc(Cl)c2)C1=O)NCc1ccccn1	nt	nt	nt	-17	nt	nt	nt
COc1ccc(Nc2nc(N)nc(CN3CCc4ccccc4C3)n2)cc1	2.3	0.072	0.73	nt	-0.15	nt	nt
CC(C)OCCCNC(=O)c1cc2c(s1)CS(=O)(=O)C2	-0.62	-4.6*	-0.49	nt	-0.0011	625	239
COCCNC(=O)C(C)N(c1ccc(Oc2ccccc2)cc1)S(C)(=O)=O (stereo not given)	0.078	-0.13	-0.85	nt	0.0089	nt	nt
Cc1ccccc1N(CC(=O)NCCc1ccccc1)C(=O)c1ccc(N2CCCC2)nc1	nt	-4.6*	-0.34	-37	-0.95	667	241
CC(=O)Nc1ccc(Oc2nc(C)cc(C)n2)cc1	0.3	0	1.5	-12	1.9	nt	nt
CCOc1ccc(C(=O)CCN2CCCCCC2)cc1	-0.53	-2.5*	-0.6	nt	2.3	444	196
CCN1CCN(c2cc(C)c3cc(NC(=O)c4cncc(Br)c4)ccc3n2)CC1	-1.8	-5*	-0.97	nt	-0.071	250*	228
Oc1cccc(Nc2nc(NCC3CCCO3)c3ccccc3n2)c1 (stereo not given)	-5*	-3.9*	0.3	nt	1.6	357*	224
CCCCCCn1c(CN2CCN(C(=O)OCC)CC2)nc2c1c(=O)n(C)c(=O)n2C	0.012	-0.38	0.52	nt	0.0028	nt	nt
N=c1sccn1CC(=O)Nc1cccc(Oc2ccccc2)c1	-0.97	-2.4*	-0.79	-8	0.88	381*	238
O=C(Nc1ccc(N2CCN(Cc3ccccc3)CC2)cc1)c1cccnc1	0.011	-2.6	-0.4	-18	-1	nt	nt
COc1ccc2nc(NC(=O)CSc3nnc(-c4ccoc4C)n3C)sc2c1	0.33	-11*	-0.98	nt	-0.31	492	185
Cn1c(=O)[nH]c(=O)c2c1nc(SCCN1CCCCC1)n2Cc1ccccc1	-1.5	-3.8*	-0.03	-6	0.0092	530*	205
Cc1ccc(-n2c(SCC(=O)Nc3cc(C)on3)nc3c(c2=O)SC(C)C3)cc1 (stereo not given)	2.3	0.07	-0.63	nt	0.62	nt	nt
c1ccc(Oc2cccc(NC3=NCCC3)c2)cc1	0.41	-3.5*	0.11	nt	-0.76	393*	265
